NF-kB expr up: activators of NF-kB expression in neurons, primary screen, cell-based, HTS. fold change at 12.5 µM. human neuronal cells, NF-kB reporter expression; stronger effect = higher value. 190,000 tested, 1.6% active; in the data active means fold change above about 3.3
ssDAF-12 act: S. stercoralis DAF-12 nuclear receptor activators, primary screen, cell-based, luminescence, HEK293, GRIP1 co-expression, lit1-tk-luc; Nuclear hormone receptor DAF-12 (Strongyloides stercoralis); HEK293 ssDAF-12/GRIP1 lit1-tk-luc reporter; % of 3 µM dafachronic acid response; activation, % at 6.8 µM; 370,000 tested, 1% active; AID 652126, 2013;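 active means activation above the mean over all tested compounds plus 3 SD, cut at about 0.9% in these data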
APP 5'UTR act: activators of APP 5'UTR luciferase reporter, primary screen, SH-SY5Y cells; 190,000 tested, 1% active; activation, % at 2 µM; SH-SY5Y APP 5'UTR luciferase reporter, luminescence; zero percent = DMSO vehicle wells;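 active means activation above a set limit, based on mean plus 3 SD of controls, cut at about 140% in these data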
hgDAF-12 ag: H. glycines DAF-12 receptor agonists, primary screen, cell-based, luminescence, HEK293, GAL4 fusion, UAS-luciferase; activation, % at 6.8 µM; AID 687014, 2013; 370,000 tested, 1.8% active; HEK293 GAL4-hgDAF12 UAS-luciferase reporter, agonist luminescence; normalized to butyrate control;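 active means activation above a cutoff set at the mean of all screened compounds plus 3 SD, cut at about 10% in these data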
hcDAF-12 act: H. contortus DAF-12 nuclear receptor activators, primary screen, cell-based, luminescence, HEK293, lit1-tk-luc reporter; HEK293 hcDAF-12 lit1-tk-luc reporter; 0% DMSO, 100% Δ7-dafachronic acid; activation, % at 6.8 µM; 370,000 tested, 1.4% active;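 active means activation above the mean of all tested compounds plus 3 SD, cut at about 5.5% in these data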
A number is an active result; 0 = inactive; - = not tested or not shown. Rows were chosen to be rich in hits. Some 3.4% of all compounds tested hit in one or more screens of this group.

SMILES | NF-kB expr up | ssDAF-12 act | APP 5'UTR act | hgDAF-12 ag | hcDAF-12 act
O=C(COC(=O)c1ccccc1Br)Nc1ccc(F)cc1 | 0 | 0 | 0 | 0 | 0
Cc1nc2ccccc2c2nc3ccccc3n12 | 0 | 0 | 0 | 0 | 0
Clc1ccc([C@H]2OC[C@@]3(CNCc4ccc5c(c4)OCO5)CS[C@H](c4ccc(Cl)cc4)N23)cc1 | - | 0 | - | 0 | 0
Brc1ccccc1-c1nc(-c2ccccc2)no1 | 9.53 | - | 180.5 | - | -
Cc1ccc(S(=O)(=O)N2C(N)=C(C(=O)NCc3ccc(Br)cc3)C(c3ccc(Cl)cc3)C2C(=O)c2ccccc2)cc1 (stereo not drawn) | - | 0 | - | 0 | 0
O=C(Nc1nc(=O)c2ccccc2s1)c1ccccc1 | 3.6 | 0 | 0 | 0 | 0
CC(C)NC(=O)N[C@@H]1C[C@@H]2O[C@H](CO)CC[C@@H]2O[C@@H]1CCc1ccc(-c2ccccc2F)cc1 | - | 0 | - | 0 | 0
O=[N+]([O-])c1ccc(S(=O)(=O)NN=Cc2ccc3c(c2)OCO3)cc1 | - | 0 | - | 0 | 0
Cc1cc(C(=O)COC(=O)c2cccn2C)c(C)n1Cc1ccco1 | 0 | 0 | 166 | 0 | 0
CCCCCCCCN1C(=O)[C@@H](CC(=O)NCC23CC4CC(CC(C4)C2)C3)C[C@@]2(C(=O)OC)C1=C[C@H](C(C)C)O[C@@H]2C1CC1 | - | 0 | - | 0 | 0
Cc1nc(Nc2ccc(Cl)cc2)c2oc3ccccc3c2n1 | - | 0 | - | 0 | 0
CCCCOCCCNC(=O)C[C@H]1C[C@@]2(C(=O)OC)C(=C[C@H](C3CCCC3)O[C@@H]2C)N(CCc2ccc(OC)c(OC)c2)C1=O | - | 0 | - | 0 | 0
O=Cc1ccc(OCc2ccc3c(c2)OCO3)cc1 | - | 0 | - | 11 | 0
Cn1c(NCCOc2ccccc2)nc2cc(-c3ccc(F)cc3)sc2c1=O | - | 0 | - | 0 | 0
CC(=O)N(C)c1ccc(N=NC2C(=O)N(C(N)=S)N=C2C)cc1 (stereo not drawn) | - | 0 | - | 12 | 0
CCOC(=O)N1CCN(c2ccc(O)cc2)CC1 | 3.5 | 0 | 0 | 0 | 0
CN1OCC(S(=O)(=O)c2ccccc2)C1c1ccccc1 (stereo not drawn) | 0 | 0 | 0 | 0 | 0
CC(=Nc1cccc(O)c1)c1sc2ccccc2c1O | 10 | 1.5 | 161 | 0 | 0
CCN(CC)c1ccc(/C=N/NC(=O)c2cc3ccccc3[nH]2)cc1 | - | 0 | - | 0 | 0
COP(=O)(CC(=O)C(Cc1ccccc1)NC(=O)OC(C)(C)C)OC (stereo not drawn) | - | 0 | - | 0 | 0
Cc1[nH]ccc2cc3nc4ccccc4c3cc12 | - | 0 | - | 0 | 5.7
COc1cccc(C(=O)NNC(=O)c2ccc3ccccc3c2O)c1 | - | 1.6 | - | 0 | 0
O=C(NC1CCCCN(Cc2cccc(F)c2)C1=O)c1ccc(F)cc1 (stereo not drawn) | - | 0 | - | 0 | 0
O=C(/C=C/c1ccc(Cl)cc1)Nc1ccc(N2CCCCC2)cc1 | 0 | 0 | 0 | 0 | 0
Nc1nnc(SCC(=O)c2ccco2)s1 | 0 | 0 | 0 | 0 | 0
SMILES | NF-kB expr up | ssDAF-12 act | APP 5'UTR act | hgDAF-12 ag | hcDAF-12 act
Cc1cc(/C=C(/C#N)C(=O)Nc2ccccc2)c(C)n1-c1cccnc1 | 0 | 0 | 0 | 10.8 | 0
COCC1CCN(C(=O)C2CCC(=O)N(C3CCCC3)C2)CC1 (stereo not drawn) | - | 0 | - | 0 | 0
Cn1c(O)c(N=Nc2ccc(F)cc2)c2ccccc21 | 0 | 0 | 0 | 0 | 5.6
O=C(NCC(O)c1ccccc1)c1cccs1 (stereo not drawn) | - | 0 | - | 12 | 0
CCCCCCCCn1cnc2c(N)c(C)c(C)cc21 | 4.5 | 0 | 0 | 0 | 0
C[C@@H]1NC(=O)[C@H]2C[C@@]3(c4ccccc4)c4ccccc4N[C@H]3N2C1=O | - | 0 | - | 0 | 0
CCN(CC)C(=O)CC[C@H]1CC[C@]2(CCCN(Cc3ccc(N(C)C)cc3)C2)O1 | - | 0 | - | 0 | 0
C[N+](C)(C)CC/C=C1/c2ccccc2CSc2ccccc21 | 0 | 0 | 0 | 0 | 0
O=C(Nc1nnc(C2CC2)s1)c1cccs1 | - | 0 | - | 0 | 0
CC(=O)Oc1ccc(C)cc1-n1nc2ccccc2n1 | 3.49 | 0 | 0 | 0 | 0
COc1ccc(-c2cc(C(=O)Nc3ccc(C(N)=O)cc3)c3ccccc3n2)cc1 | - | 0 | - | 11 | 0
COc1cc(C2NC(=O)CCC2[N+](=O)[O-])c(OC)cc1Br (stereo not drawn) | - | 0.9 | - | 0 | 0
COC(=O)[C@]12C[C@H](CC(=O)NCC3CCCCC3)C(=O)N(Cc3cccc4ccccc34)C1=C[C@H](C(C)(C)C)O[C@@H]2C | - | 0 | - | 0 | 0
CCN(CC)S(=O)(=O)c1ccc(C)c(NC(=O)COC(=O)CN2C(=O)NC(C)(C)C2=O)c1 | - | 0.9 | - | 0 | 0
COc1ccc(/C=N/NC(=O)CCn2c3ccccc3c3ccccc32)cc1O | 0 | 0 | 0 | 0 | 0
Cc1nc2sc3c(c2c(=O)o1)CCCC3 | 0 | 1.0 | 0 | 0 | 0
N=c1c2c(-c3ccccc3)c(-c3ccccc3)n(CCc3ccccc3)c2ncn1CCO | - | 0 | - | 0 | 0
O=C1CC(/C=C/c2ccccc2)=Nc2ccccc2N1 | 4 | 0 | 0 | 0 | 0
CN1CCN(CC(O)COc2ccccc2)CC1 (stereo not drawn) | - | 0 | - | 13.0 | 0
COc1ccc(/C(C)=N/Nc2ccc(C(=O)O)cc2)cc1OC | 6 | 0 | 158 | 0 | 0
C/C(=N/N=C/c1ccc(N(C)C)cc1)c1ccccc1 | 0 | 0 | 188.7 | 0 | 0
O=C(Nc1cnc2ccccn2c1=O)c1ccc(F)cc1 | 0 | 0 | 0 | 10.6 | 0
O=C(CCNC(=O)c1ccco1)Nc1nc(-c2ccccc2)cs1 | - | 1.0 | - | 0 | 6.4
COc1ccc(CN2CCC(CNC(=O)Nc3ccccc3)CC2)cc1 | - | 0 | - | 0 | 0
COc1cccc(NC(=O)n2ccc3ccc(-c4ccc5cc[nH]c5c4)cc32)c1 | - | 0 | - | 0 | 0
O=C(NNS(=O)(=O)c1ccccc1[N+](=O)[O-])c1cccc(Cl)c1 | 0 | 1.1 | 0 | 0 | 0
CCCc1nnc(NC(=O)c2cccc(OC)c2)s1 | 0 | 0 | 0 | 13 | 0
Cc1cc(C)cc(NC(=O)c2cc3c(=O)n4ccccc4nc3s2)c1 | - | 0 | - | 0 | 0
Cc1ccccc1NC(=O)n1ncc2cc(Cl)ccc21 | - | 0 | - | 0 | 0
